Reference: PubChem BioAssay (Tox21)
A number with no mark means an inactive call. Active and inactive are the calls of the source. Calls follow the shape of the dose curve; as a rule, active = well fitted curve in the direction sought with a large enough effect in the repeat runs; inconclusive = weak or mixed curves; inactive = flat fitted curve, though single readings scatter.
% is scaled to controls: 0 for no effect and ±100 for the full control effect.

Assay: qHTS assay to test for compound auto fluorescence at 590 nm (red) in HEK293 cell free culture (AID 720683)
Settings: cell-free medium autofluorescence, Ex540/Em590 red; series mostly up to 91.3 µM
Method in brief: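 Tox21 10K library compounds were pinned into cell-free DMEM with 10% FBS and fluorescence was read at excitation 540 nm. Activity is expressed as Rose Bengal sodium equivalency.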
In the case of `CCCCC(=O)O[C@]1(C(=O)CO)[C@H](C)C[C@H]2[C@@H]3CCC4=CC(=O)C=C[C@]4(C)[C@@]3(F)[C@@H](O)C[C@@]21C`, the outcome is reported as “inactive”. In the case of `CN1[C@@H]2CC[C@H]1CC(OC(=O)c1c[nH]c3ccccc13)C2` (some centres not stated), the outcome is reported as “inactive”. In the case of `O=C1CCCCC1C1CCCCC1` (configuration not stated), the outcome is reported as “inactive”. For `CC(C)(C)c1ccc(OC(=O)c2ccccc2O)cc1`, the outcome was “inactive”. With `Cc1cc2c(s1)Nc1ccccc1N=C2N1CCN(C)CC1` the outcome was “inactive”. With `CCCCCCCCCC/C=C/C#N` the outcome was “inactive”. For `O=C1C=CC(=O)O1`, the outcome was “inactive”. For `O=C(O)c1ccccc1Nc1cc(Cl)ccc1C(=O)O`, the outcome was “inactive”. Compound `CCCNC(C)C(=O)Nc1c(C)csc1C(=O)OC` (configuration not stated) has a fluorescence, % of fluorescent control of 0.0164% [at 18.6 µM]. For `O=S(=O)(O)C(F)(F)F`, the outcome was “inactive”. In the case of `CCCCC(CC)COC(=O)COc1cc(Cl)c(Cl)cc1Cl` (configuration not stated), the outcome is reported as “inactive”. For `OCCN(CCO)CCN(CCO)CCO`, the outcome was “inactive”. With `C1CSCCS1` the outcome was “inactive”. For `CN1C(=O)CC(c2ccccc2)C1=O` (configuration not stated), the outcome was “inactive”. With `NC1=NCC2c3ccccc3Cc3ccccc3N12` (configuration not stated) the outcome was “inactive”. For `COc1cc(Cl)ccc1Cl`, the outcome was “inactive”. For `OCCN1CCN(CCO)CC1`, the outcome was “inactive”. For `CCCCCCOc1ccc(N)cc1`, the outcome was “inactive”. For `CC(C)(C)c1cccc(O)c1`, the outcome was “inactive”. In the case of `CC[C@H]1CC[C@H](NCc2cc3c(cc2OC)[C@H]2C[C@H]2C(=O)N3C)[C@H](c2ccccc2)N1`, the outcome is reported as “inactive”. For `CCCCC1CCC(=O)O1` (configuration not stated), the outcome was “inactive”. With `O=C(C(Cl)Cl)N1CCOC12CCCCC2` the outcome was “inactive”. For `CCC(=O)c1ccc2c(c1)N(CCCN(C)C)c1ccccc1S2`, the outcome was “inactive”. In the case of `Oc1ccccc1C=NCc1ccccc1`, the outcome is reported as “inactive”. In the case of `CC(C)O`, the outcome is reported as “inactive”. With `CC(=O)OC1C2(C)CCC(C2)C1(C)C` (configuration not stated) the outcome was “inactive”. In the case of `OCc1c2ccccc2cc2ccccc12`, the outcome is reported as “inactive”. With `CC/C=C\CCOC(=O)CCCCC` the outcome was “inactive”. For `NC/C=C/C(=O)O`, the outcome was “inactive”. For `COc1ccc2nc(NC(=O)Nc3ccccc3)sc2c1`, the outcome was “inactive”. In the case of `Cc1ccccc1C(=O)Nc1ccc(C(=O)N2CCCC(O)c3cc(Cl)ccc32)c(C)c1` (configuration not stated), the outcome is reported as “inactive”. For `CN(CCCN1c2ccccc2CCc2ccccc21)CC(=O)c1ccc(Cl)cc1`, the outcome was “inactive”. `COC(=O)c1ccc2cc(C(=O)OC)ccc2c1` gave a fluorescence, % of fluorescent control of 0.0914% [at 18.6 µM]. For `CCC/C=C/CO`, the outcome was “inactive”. For `CCOC(=O)CS`, the outcome was “inactive”. `COc1cc(N)c(Cl)cc1C(=O)NC1CCN(Cc2ccccc2)CC1` showed a fluorescence, % of fluorescent control of 0.0929% [at 18.6 µM].

Assay: qHTS assay to test for compound auto fluorescence at 590 nm (red) in HepG2 cell free culture (AID 720684)
Settings: cell-free medium autofluorescence, red 540/590 nm; series mostly up to 91.3 µM
Method in brief: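 Ex 540 / Em 590 nm read of compound in cell-free MEM (10% FBS). Rose Bengal sodium reference.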
In the case of `O=C1CCCCC1C1CCCCC1` (configuration not stated), the outcome is reported as “inactive”. With `CC(C)(C)c1ccc(OC(=O)c2ccccc2O)cc1` the outcome was “inactive”. In the case of `Cc1cc2c(s1)Nc1ccccc1N=C2N1CCN(C)CC1`, the outcome is reported as “inactive”. With `O=C1C=CC(=O)O1` the outcome was “inactive”. In the case of `O=C(O)c1ccccc1Nc1cc(Cl)ccc1C(=O)O`, the outcome is reported as “inactive”. Work on `CCCNC(C)C(=O)Nc1c(C)csc1C(=O)OC` (configuration not stated) yielded a fluorescence, % of Rose Bengal of -0.056% [at 18.6 µM]. For `O=S(=O)(O)C(F)(F)F`, the outcome was “inactive”. With `CCCCC(CC)COC(=O)COc1cc(Cl)c(Cl)cc1Cl` (configuration not stated) the outcome was “inactive”. With `OCCN(CCO)CCN(CCO)CCO` the outcome was “inactive”. For `C1CSCCS1`, the outcome was “inactive”. In the case of `CN1C(=O)CC(c2ccccc2)C1=O` (configuration not stated), the outcome is reported as “inactive”. In the case of `NC1=NCC2c3ccccc3Cc3ccccc3N12` (configuration not stated), the outcome is reported as “inactive”. In the case of `COc1cc(Cl)ccc1Cl`, the outcome is reported as “inactive”. In the case of `CCCCCCOc1ccc(N)cc1`, the outcome is reported as “inactive”. For `CC(C)(C)c1cccc(O)c1`, the outcome was “inactive”. For `CC[C@H]1CC[C@H](NCc2cc3c(cc2OC)[C@H]2C[C@H]2C(=O)N3C)[C@H](c2ccccc2)N1`, the outcome was “inactive”. With `CCCCC1CCC(=O)O1` (configuration not stated) the outcome was “inactive”. In the case of `O=C(C(Cl)Cl)N1CCOC12CCCCC2`, the outcome is reported as “inactive”. In the case of `CCC(=O)c1ccc2c(c1)N(CCCN(C)C)c1ccccc1S2`, the outcome is reported as “inactive”. With `Oc1ccccc1C=NCc1ccccc1` the outcome was “inactive”. In the case of `CC(C)O`, the outcome is reported as “inactive”. For `CC(=O)OC1C2(C)CCC(C2)C1(C)C` (configuration not stated), the outcome was “inactive”. For `OCc1c2ccccc2cc2ccccc12`, the outcome was “inactive”. In the case of `CC/C=C\CCOC(=O)CCCCC`, the outcome is reported as “inactive”. For `NC/C=C/C(=O)O`, the outcome was “inactive”. For `COc1ccc2nc(NC(=O)Nc3ccccc3)sc2c1`, the outcome was “inactive”. For `CN(CCCN1c2ccccc2CCc2ccccc21)CC(=O)c1ccc(Cl)cc1`, the outcome was “inactive”. For `COC(=O)c1ccc2cc(C(=O)OC)ccc2c1`, the fluorescence, % of Rose Bengal was 0.0402% [at 18.6 µM]. In the case of `CCC/C=C/CO`, the outcome is reported as “inactive”. For `CCOC(=O)CS`, the outcome was “inactive”. With `COc1cc(N)c(Cl)cc1C(=O)NC1CCN(Cc2ccccc2)CC1` the fluorescence, % of Rose Bengal was 0.723% [at 18.6 µM].

Assay: qHTS assay to test for compound auto fluorescence at 460 nm (blue) in HepG2 cell free culture (AID 720685)
Settings: Cell-free culture medium, blue autofluorescence 405/460 nm; series mostly up to 91.3 µM
Method in brief: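 Cell-free plates of MEM plus 10% FBS received 23 nL compound or DMSO vehicle; blue-channel (405/460 nm) intensity scored against triamterene as reference fluorophore.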
With `CCCCC(=O)O[C@]1(C(=O)CO)[C@H](C)C[C@H]2[C@@H]3CCC4=CC(=O)C=C[C@]4(C)[C@@]3(F)[C@@H](O)C[C@@]21C` the outcome was “inactive”. With `O=C1CCCCC1C1CCCCC1` (configuration not stated) the outcome was “inactive”. In the case of `CC(C)(C)c1ccc(OC(=O)c2ccccc2O)cc1`, the outcome is reported as “inactive”. For `Cc1cc2c(s1)Nc1ccccc1N=C2N1CCN(C)CC1`, the outcome was “inactive”. In the case of `CCCCCCCCCC/C=C/C#N`, the outcome is reported as “inactive”. `CCCNC(C)C(=O)Nc1c(C)csc1C(=O)OC` (configuration not stated) showed a fluorescence, % of fluorescent control of -0.0067% [at 18.6 µM]. In the case of `O=S(=O)(O)C(F)(F)F`, the outcome is reported as “inactive”. With `CCCCC(CC)COC(=O)COc1cc(Cl)c(Cl)cc1Cl` (configuration not stated) the outcome was “inactive”. In the case of `OCCN(CCO)CCN(CCO)CCO`, the outcome is reported as “inactive”. For `C1CSCCS1`, the outcome was “inactive”. In the case of `CN1C(=O)CC(c2ccccc2)C1=O` (configuration not stated), the outcome is reported as “inactive”. In the case of `NC1=NCC2c3ccccc3Cc3ccccc3N12` (configuration not stated), the outcome is reported as “inactive”. With `COc1cc(Cl)ccc1Cl` the outcome was “inactive”. For `OCCN1CCN(CCO)CC1`, the outcome was “inactive”. With `CCCCCCOc1ccc(N)cc1` the outcome was “inactive”. In the case of `CC[C@H]1CC[C@H](NCc2cc3c(cc2OC)[C@H]2C[C@H]2C(=O)N3C)[C@H](c2ccccc2)N1`, the outcome is reported as “inactive”. With `CCCCC1CCC(=O)O1` (configuration not stated) the outcome was “inactive”. In the case of `O=C(C(Cl)Cl)N1CCOC12CCCCC2`, the outcome is reported as “inactive”. In the case of `CCC(=O)c1ccc2c(c1)N(CCCN(C)C)c1ccccc1S2`, the outcome is reported as “inactive”. In the case of `Oc1ccccc1C=NCc1ccccc1`, the outcome is reported as “inactive”. In the case of `CC(C)O`, the outcome is reported as “inactive”. With `CC(=O)OC1C2(C)CCC(C2)C1(C)C` (configuration not stated) the outcome was “inactive”. With `OCc1c2ccccc2cc2ccccc12` the outcome was “inactive”. For `COc1ccc2nc(NC(=O)Nc3ccccc3)sc2c1`, the outcome was “inactive”. In the case of `Cc1ccccc1C(=O)Nc1ccc(C(=O)N2CCCC(O)c3cc(Cl)ccc32)c(C)c1` (configuration not stated), the outcome is reported as “inactive”. For `CN(CCCN1c2ccccc2CCc2ccccc21)CC(=O)c1ccc(Cl)cc1`, the outcome was “inactive”. With `COC(=O)c1ccc2cc(C(=O)OC)ccc2c1` the fluorescence, % of fluorescent control was -0.114% [at 18.6 µM]. With `CCC/C=C/CO` the outcome was “inactive”. With `CCOC(=O)CS` the outcome was “inactive”. `COc1cc(N)c(Cl)cc1C(=O)NC1CCN(Cc2ccccc2)CC1` showed a fluorescence, % of fluorescent control of 2.92% [at 18.6 µM].
